# Assay outcomes deposited in PubChem by several laboratories.
# Autofluor counter = counter-screen for toxin protease inhibitors: compound fluorescence; compound autofluorescence counterscreen, microsphere flow cytometry; active compounds read high; fluorescence intensity (concentration not given with the values); 3.1% of 360,000 active; in the data active = fluorescence intensity above about 16000; inconclusive = no clear call, values can overlap the other calls
# GDH-TPI counter = counter-screen for M. tuberculosis FBA inhibitors: GDH-TPI coupled enzymes. GDH-TPI coupled enzyme counterscreen, NADH absorbance. inhibition, % at 4.8 µM. 1.2% of 360,000 active. AID 588335; in the data active = inhibition above about 30%;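 also: 0% = DMSO wells and 100% = wells lacking the enzyme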
# BoNT F protease = BoNT F light chain protease inhibition; Multiplex microsphere protease cleavage assay, flow cytometry; inhibition, % at 10 µM; AID 588497; 0.22% of 360,000 active; in the data active = inhibition above about 35%, passing the limit was not always enough; inconclusive = no clear call, values can overlap the other calls; also: plate controls were buffer without enzyme for full effect and enzyme alone for no effect
# Mtb FBA inh = inhibitors of M. tuberculosis fructose-bisphosphate aldolase. P9WQA3. purified M. tuberculosis FBA, fluorescence read-out. inhibition, % at 1 µM. 2.3% of 360,000 active. AID 588726; in the data active = inhibition above about 27%;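 also: 0% = vehicle and 100% = reference inhibitor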
# Target sequence (P9WQA3 whole entry, looked up): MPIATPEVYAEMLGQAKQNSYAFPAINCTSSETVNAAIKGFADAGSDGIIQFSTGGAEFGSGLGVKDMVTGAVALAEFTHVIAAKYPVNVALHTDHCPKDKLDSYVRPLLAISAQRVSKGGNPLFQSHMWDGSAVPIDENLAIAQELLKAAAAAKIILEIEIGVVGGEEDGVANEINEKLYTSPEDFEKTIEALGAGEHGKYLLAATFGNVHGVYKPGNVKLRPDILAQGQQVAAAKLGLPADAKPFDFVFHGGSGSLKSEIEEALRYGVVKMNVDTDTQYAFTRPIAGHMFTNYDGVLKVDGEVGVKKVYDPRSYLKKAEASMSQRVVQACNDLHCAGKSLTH
# Anthrax LF prot = inhibitors of Bacillus anthracis lethal factor protease; P15917; multiplex microsphere protease cleavage assay, LF; inhibition, % at 10 µM; 0.12% of 360,000 active; AID 588501; also: plate controls were buffer without enzyme for full effect and enzyme alone for no effect
# BoNT A protease = BoNT A light chain protease inhibition; multiplex microsphere protease substrate cleavage, flow cytometry; inhibition, % at 10 µM; 0.17% of 360,000 active; also: plate controls were buffer without enzyme for full effect and enzyme alone for no effect
# Active calls of the source: *; ? = inconclusive; / = not tested or not shown; ! = a repeat was not active. Most compounds without a hit are left out; they make up all but 6.7% or so of the library. Rule as the data show it, unless noted: active = inhibition above about 30%; inconclusive = no clear call, values can overlap the other calls; inactive = below that.
SMILES,Autofluor counter,GDH-TPI counter,BoNT F protease,Mtb FBA inh,Anthrax LF prot,BoNT A protease
COc1cccc(-c2cc(-c3cccnc3)nc(N)c2C#N)c1,3619,12.4,?,127.4*,-4.4,?
Cc1ccc(S(=O)(=O)N2CCC(C(=O)NCCCN3CCCC3=O)CC2)cc1C,4192,2.4,5.8,4.8,-1.5,2.1
CCCN(CCC)C(=O)CC(c1ccccc1)c1ccc(C)cc1O (stereo not drawn),22025*,4.6,1.6,1.4,-1.0,1.0
O=C(Oc1cccc(N2C(=O)CCC2=O)c1)C1CC(=O)N(c2ccc(Br)cc2)C1 (stereo not drawn),6539,-4.2,-7.4,-0.2,4.7,1.8
O=C1CC(c2ccc(O)c(O)c2)Oc2cc(O)cc(O)c21 (stereo not drawn),4065,31.4*,-10.1,5.9,-10.2,-0.4
c1csc(CNCCN2CCOCC2)c1,16263*,2.1,-0.3,-1.1,-2.2,0.5
CCOc1c(C)cc(-c2ncccc2O)cc1C,22538*!,20.6,-3.8,22.9,-1.8,-1.3
O=C(COc1ccc(/C=N/NC(=O)c2ccccc2O)cc1)Nc1ccc([N+](=O)[O-])cc1,9396,37.8*,-5.2,0.0,-4.2,-0.9
Cc1ccc(C)c2[nH]c(=O)c(CCNC(=O)CC(C)(C)C)cc12,5145,1.9,-0.7,6.9,3.8,-0.3
CCOc1ccc2nc(NCCNC(=O)c3cc(OC)c(OC)c(OC)c3)c(C#N)cc2c1,3845,-8.1,-11.9,0.9,-10.7,2.7
C=CCN(c1ccccc1)S(=O)(=O)c1cccc(C(=O)OCC(=O)NCCOC)c1,3530,14.3,1.8,2.7,0.8,-0.4
Cn1ccc2cc(-c3ccc4ncnc(NCc5cccs5)c4c3)ccc21,4132,-0.5,-25.9,6.6,-11.9,0.9
CCOc1ccc(NC(=O)NC2CCCCCCC2)cc1,6558,-3.7,-6.9,-2.1,-0.8,-2.6
CNC(=O)c1ccc(Nc2nnc(C)c3ccccc23)cc1,2572,28.8,-6.2,-0.5,-0.6,-0.3
O=C(O)CCCCCn1c(SCC(=O)Nc2ccc(F)cc2)nc2ccsc2c1=O,3154,-0.9,-5.4,2.5,2.3,0.4
CC(=O)NCc1ccc(-c2nc3ccccc3s2)cc1,4325,-1.3,0.4,-1.4,-6.5,-0.8
Cc1nc(NCC2CCCO2)c2oc3ccccc3c2n1 (stereo not drawn),21375*,8.6,4.0,3.6,0.3,2.9
CNC(=O)CSc1nc(N)c2c3c(sc2n1)CCC3,8702,11.4,-5.9,2.8,-2.0,-1.0
CC1CCN(c2cc(C#N)c(C#N)cc2[N+](=O)[O-])CC1,23005*,-12.2,-2.7,-2.3,-0.4,-1.1
CC(C)(C)NC(=O)NC(=O)CSc1ncc(C(F)(F)F)cc1Cl,8099,10.1,-4.9,-0.4,-3.0,-0.4
CCOC(=O)C1CCCN(C(=O)/C(=C/c2ccco2)NC(=O)c2ccccc2)C1 (stereo not drawn),3868,4.4,-8.3,-0.4,30.6*,-2.6
Cc1ccc(-n2c(O)c(/C=N/n3cnnc3)c3ccccc3c2=O)cc1,7384,10.7,-1.1,5.3,-1.4,-0.4
CCOC(CNC(=O)c1cccc([N+](=O)[O-])c1)OCC,3738,-6.6,-4.3,1.1,4.8,-2.4
Oc1ccccc1C=Nc1ccccc1-c1nc2ccccc2[nH]1,2066,17.8,-2.5,128.1*,1.7,0.7
CC1(c2nnc(Cc3ccccc3)o2)CC(c2ccc(Br)cc2)=NO1 (stereo not drawn),3924,9.2,-3.9,5.0,-1.4,-0.6
SMILES,Autofluor counter,GDH-TPI counter,BoNT F protease,Mtb FBA inh,Anthrax LF prot,BoNT A protease
CCOC(=O)C1=C(C)Nc2ncnn2C1/C=C/c1ccccc1 (stereo not drawn),20063*,13.7,4.7,1.1,-10.0,4.5
Cc1nc(C(F)(F)F)c(C(=O)NC(=O)Nc2ccccc2)s1,16731*,3.9,0.0,0.2,-1.2,-1.1
CCCCOC(=O)Nc1ccc(C(=O)OC)cc1,21923*,-5.8,1.0,-2.6,-1.5,0.4
CCOC(=O)c1ccc(NC(=O)C(C)NS(=O)(=O)c2ccc(OC)cc2)cc1 (stereo not drawn),16181*,24.3,-1.3,-1.1,1.7,0.2
Cc1ccc2c(c1)CC1(CN2C)C(=O)NC(=O)N(c2cc(C)ccc2C)C1=O (stereo not drawn),22449*,-0.6,2.7,-0.3,-1.0,1.3
COc1ccc(N(CC(=O)NC2CCCC2)C(=O)Cn2nnc(-c3ccc(C)cc3)n2)cc1OC,16197*,6.6,-1.8,1.1,-3.8,-0.1
CCc1ccc(OC(=O)c2cncc(Br)c2)cc1,3540,-2.0,-3.6,2.6,12.1,3.0
